# According to PubChem BioAssay (Tox21):
# “And” between values parts separate entries of the source, which are not always exact repeats. Identical values can stand only once. Records with an inconclusive call do not appear. A call without a number means that no potency is given here. Where a structure was tested more than once in an assay, its records may differ in their call. The source made the active and inactive calls. Unless noted, calls follow the shape of the full dose curve.
# Legend:
# [1] = qHTS assay to identify small molecule agonists of the sonic hedgehog signaling (Shh) pathway (AID 1259368); also: nearly all actives have a fitted effect of over 15% in size; also: potency is read from the fitted curve at half-maximal effect
# Outline: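 Luminescent signal was taken as a measure of Gli1-controlled luciferase expression in stably transfected NIH/3T3-derived cells that had been treated for 24 hr with compounds delivered in DMSO.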
# [2] = qHTS assay to identify small molecule antagonists of the sonic hedgehog signaling (Shh) pathway (AID 1259369); also: nearly all actives have a fitted effect of over 45% in size; also: potency is read from the fitted curve at half-maximal effect
# Outline: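 Screening used 3T3Gli1-Luc cells at 2,000 per well, compounds delivered in DMSO, and conditioned medium as agonist stimulus; plates incubated 24hr at 37 C and 5% CO2 before a 30min luciferase step.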
# [3] = biological target: Estrogen receptor beta (Homo sapiens) (UniProt Q92731); test: qHTS assay to identify small molecule agonists of the estrogen receptor beta (ER-beta) signaling pathway (AID 1259377; active = well fitted activation curve with a large enough effect in the signal ratio in the repeat runs, not every such curve was filed as active; the % refers to the signal ratio; also: potency is read from the fitted curve at half-maximal effect)
# Estrogen receptor beta (Homo sapiens), sequence (Q92731 whole entry, looked up): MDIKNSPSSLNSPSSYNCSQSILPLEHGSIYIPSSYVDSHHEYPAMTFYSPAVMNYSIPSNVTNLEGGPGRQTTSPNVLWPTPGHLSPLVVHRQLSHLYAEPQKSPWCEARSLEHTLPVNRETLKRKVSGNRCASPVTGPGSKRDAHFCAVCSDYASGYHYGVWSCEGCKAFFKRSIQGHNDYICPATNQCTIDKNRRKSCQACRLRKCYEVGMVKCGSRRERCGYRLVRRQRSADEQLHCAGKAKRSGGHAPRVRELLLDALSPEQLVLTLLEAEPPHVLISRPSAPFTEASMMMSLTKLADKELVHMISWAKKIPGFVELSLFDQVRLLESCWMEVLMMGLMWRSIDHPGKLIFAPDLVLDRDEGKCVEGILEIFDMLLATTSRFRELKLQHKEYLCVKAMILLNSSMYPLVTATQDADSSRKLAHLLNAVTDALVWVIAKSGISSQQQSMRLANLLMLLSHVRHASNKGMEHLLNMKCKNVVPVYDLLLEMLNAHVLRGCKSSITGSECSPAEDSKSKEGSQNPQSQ
# Outline: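 In HEK293T cells bearing a UAS-beta-lactamase reporter under ER-beta control, DMSO-delivered compounds were incubated for 16 hr at 37C. Activity was detected as fluorescence 2 hours after LiveBLAzer B/G FRET substrate addition.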
# [4] = qHTS assay to identify small molecule agonists of the androgen receptor (AR) signaling pathway in the presence of an antagonist - cell viability counter screen (AID 1259379; active = well fitted curve in the direction sought with a large enough effect in the repeat runs; an effect the other way counts as inactive or inconclusive; also: nearly all actives have a fitted effect of over 25% in size; also: potency is read from the fitted curve at half-maximal effect)
# Outline: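 In MDA-kb2 cells (human breast carcinoma, MMTV-luciferase), compounds at 15 concentrations plus 3.0uM nilutamide; 16 hr, 37C, 0% CO2; CellTiter-Fluor fluorescence read for viability.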
# [5] = biological target: Androgen receptor (Homo sapiens) (UniProt P10275); test: qHTS assay to identify small molecule agonists of the androgen receptor (AR) signaling pathway in the presence of an antagonist (AID 1259381); also: nearly all actives have a fitted effect of over 15% in size; also: potency is read from the fitted curve at half-maximal effect
# Androgen receptor (Homo sapiens), sequence (P10275 whole entry, looked up): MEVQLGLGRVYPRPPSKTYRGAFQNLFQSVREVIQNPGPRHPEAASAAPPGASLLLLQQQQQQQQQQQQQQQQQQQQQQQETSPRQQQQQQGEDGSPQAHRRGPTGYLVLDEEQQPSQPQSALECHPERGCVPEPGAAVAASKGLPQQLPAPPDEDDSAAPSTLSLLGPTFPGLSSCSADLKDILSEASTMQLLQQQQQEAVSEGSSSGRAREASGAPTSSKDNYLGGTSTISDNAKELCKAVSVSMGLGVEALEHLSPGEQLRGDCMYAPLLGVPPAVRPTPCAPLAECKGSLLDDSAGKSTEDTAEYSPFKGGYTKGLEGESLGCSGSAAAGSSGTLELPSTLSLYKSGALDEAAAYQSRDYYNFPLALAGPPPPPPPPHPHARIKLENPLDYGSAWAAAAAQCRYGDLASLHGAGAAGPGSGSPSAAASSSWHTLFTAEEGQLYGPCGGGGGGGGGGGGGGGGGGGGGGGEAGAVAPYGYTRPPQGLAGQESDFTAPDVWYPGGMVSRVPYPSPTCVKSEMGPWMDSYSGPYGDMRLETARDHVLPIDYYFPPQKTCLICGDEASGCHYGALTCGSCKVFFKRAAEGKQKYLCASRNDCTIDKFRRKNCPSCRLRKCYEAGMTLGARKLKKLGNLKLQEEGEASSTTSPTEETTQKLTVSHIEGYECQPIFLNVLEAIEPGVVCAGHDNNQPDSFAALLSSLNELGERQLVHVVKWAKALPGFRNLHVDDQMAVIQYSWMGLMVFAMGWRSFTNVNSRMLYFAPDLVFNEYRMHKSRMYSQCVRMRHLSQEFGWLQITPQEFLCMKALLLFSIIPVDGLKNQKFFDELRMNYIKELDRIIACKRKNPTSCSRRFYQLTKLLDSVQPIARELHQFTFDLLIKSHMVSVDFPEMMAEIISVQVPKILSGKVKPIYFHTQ
# Outline: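 Here, 15-concentration compound series were pin-transferred onto MDA-kb2 MMTV-luciferase cells already dosed with nilutamide (3.0uM final). After 16hr at 37C, ONE-Glo was added and luminescence read 30min later at room temperature.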
# [6] = qHTS assay to identify small molecule antagonists of the estrogen receptor beta (ER-beta) signaling pathway - cell viability counter screen (AID 1259382; active = well fitted curve in the direction sought with a large enough effect in the repeat runs; an effect the other way counts as inactive or inconclusive; also: nearly all actives have a fitted effect of over 55% in size; also: potency is read from the fitted curve at half-maximal effect)
# Outline: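 Tox21 10K library tested in qHTS format on ER-beta-bla HEK293T cells stimulated with 1nM E2; 16 hr treatment at 37C. Same-well CellTiter-Glo luminescence served as the cell viability measure.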
# [7] = biological target: Estrogen receptor (Homo sapiens) (UniProt P03372); test: qHTS assay to identify small molecule agonists of the estrogen receptor alpha (ER-alpha) signaling pathway in the presence of an antagonist (AID 1259383); also: nearly all actives have a fitted effect of over 15% in size; also: potency is read from the fitted curve at half-maximal effect; as to activation: top concentration of the series differs between compounds
# Estrogen receptor (Homo sapiens), sequence (P03372 whole entry, looked up): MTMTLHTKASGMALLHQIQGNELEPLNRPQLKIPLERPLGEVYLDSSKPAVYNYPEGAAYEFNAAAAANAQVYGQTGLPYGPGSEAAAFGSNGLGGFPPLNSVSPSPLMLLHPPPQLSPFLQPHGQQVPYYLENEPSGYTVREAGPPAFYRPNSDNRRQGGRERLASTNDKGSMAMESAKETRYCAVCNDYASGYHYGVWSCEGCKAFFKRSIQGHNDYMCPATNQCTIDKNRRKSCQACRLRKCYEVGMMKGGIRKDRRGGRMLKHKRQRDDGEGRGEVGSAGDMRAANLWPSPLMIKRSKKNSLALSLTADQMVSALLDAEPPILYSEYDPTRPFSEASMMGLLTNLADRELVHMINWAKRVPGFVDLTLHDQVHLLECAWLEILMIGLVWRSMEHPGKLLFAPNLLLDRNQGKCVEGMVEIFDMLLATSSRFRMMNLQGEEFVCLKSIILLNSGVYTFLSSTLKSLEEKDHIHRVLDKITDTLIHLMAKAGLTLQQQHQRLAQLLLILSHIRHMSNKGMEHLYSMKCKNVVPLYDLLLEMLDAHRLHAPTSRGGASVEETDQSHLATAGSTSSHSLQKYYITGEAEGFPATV
# Outline: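 In VM7Luc4E2 cells, 4,000 per well, compounds at 15 concentrations were co-incubated 22hr at 37C with 10.0nM final ICI-182,780. Luminescence from the stably transfected 4×ERE-luciferase reporter was recorded 30min after ONE-Glo addition.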
# [8] = qHTS assay to identify small molecule agonists or antagonists of the thyroid stimulating hormone receptor (TSHR) signaling pathway - wild type cell line counter screen (AID 1259384)
# Outline: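 Wild-type Hek293 cells, 800/well, 18 h at 37C, then compound with Ro20-1724 for 30 min RT. cAMP by HTRF (cAMP-d2/anti-cAMP cryptate), 1 h RT, fluorescence read. 15 concentrations, triplicates.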
# [9] = qHTS assay to identify small molecule agonists of the estrogen receptor beta (ER-beta) signaling pathway - cell viability counter screen (AID 1259380; active = well fitted curve in the direction sought with a large enough effect in the repeat runs; an effect the other way counts as inactive or inconclusive; also: nearly all actives have a fitted effect of over 30% in size; also: potency is read from the fitted curve at half-maximal effect)
# Outline: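 Viability of ER-beta-UAS-bla HEK293T cells was determined by CellTiter-Glo luminescence following 16 hr treatment with test compounds at 37C.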
# [10] = biological target: Estrogen receptor beta (Homo sapiens) (UniProt Q92731); test: qHTS assay to identify small molecule antagonists of the estrogen receptor beta (ER-beta) signaling pathway (AID 1259378; active = well fitted inhibition curve with a large enough effect in the signal ratio in the repeat runs, not every such curve was filed as active; the % refers to the signal ratio; also: potency is read from the fitted curve at half-maximal effect)
# Outline: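 ER-beta-UAS-bla HEK293T cells in 2% charcoal-stripped FBS medium treated with compound plus 1nM final 17-beta-estradiol for 16 hr at 37C. Beta-lactamase reporter read by FRET substrate fluorescence after 2 hours at room temperature.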
Structure (SMILES),Potency [1],Potency [2],Potency [3],Potency [4],Potency [5],Potency [6],Potency [7],outcome [8],Potency [9],Potency [10]
Cc1c(C(=O)NN2CCCCC2)nn(-c2ccc(Cl)cc2Cl)c1-c1ccc(Cl)cc1,inactive,inactive,inactive,inactive,inactive,inactive,inactive,inactive,–,–
CCc1nn(CCCN2CCN(c3cccc(Cl)c3)CC2)c(=O)n1CCOc1ccccc1,inactive,15 µM (active),inactive,29.8 µM (active),–,–,inactive,–,–,–
Cc1oncc1C(=O)Nc1ccc(C(F)(F)F)cc1,15.4 µM (active) and 9.44 µM (active),27.3 µM (active) and inactive,inactive,inactive,–,inactive,3.06 µM (active) and inactive,inactive,inactive,–
CCCOCCOCCO,inactive,inactive,inactive,–,–,–,inactive,inactive,inactive,inactive
O=S(=O)(c1ccccc1)c1ccc(Cl)cc1,inactive,inactive,inactive,–,–,–,inactive,inactive,inactive,–
CCOC(=O)C(C)Oc1ccc(Oc2nc3ccc(Cl)cc3o2)cc1 (stereo not drawn),inactive,inactive,inactive,–,inactive,inactive,–,–,inactive,–
CSc1ccc(Oc2ccc(S(N)(=O)=O)cc2CN(C)C)cc1C,inactive,5.45 µM (active),inactive,inactive,inactive,27.3 µM (active),inactive,inactive,38.6 µM (active),–
OC/C(Br)=C(\Br)CO,inactive,inactive,inactive,–,–,inactive,inactive,inactive,inactive,inactive
CC(C)c1nnc2ccc(-c3ocnc3-c3cc(F)ccc3F)cn12,inactive,1.09 µM (active),inactive,inactive,–,inactive,inactive,inactive,inactive,–
CC(=O)OCC(=O)[C@H]1CC[C@H]2[C@@H]3CCC4=CC(=O)CC[C@]4(C)[C@H]3CC[C@]12C,inactive,11.9 µM (active),inactive,inactive,3.76 µM (active),inactive,inactive,inactive,–,–
O=c1[nH]c2ccc(S(=O)CCN3CCC(Cc4ccc(F)cc4)CC3)cc2o1 (stereo not drawn),inactive,inactive,inactive,–,–,inactive,inactive,inactive,inactive,–
Cc1cc2nc3ccc(=[N+](C)C)cc-3sc2cc1N,inactive,2.66 µM (active),inactive,3.76 µM (active),inactive,–,inactive,–,4.22 µM (active),–
O=C(Nc1ccccc1)Nc1ccccc1,inactive,inactive,inactive,–,–,inactive,inactive,–,–,inactive
CCC(=O)Oc1ccc(/C(CC)=C(\CC)c2ccc(OC(=O)CC)cc2)cc1,inactive,24.3 µM (active),0.0017 µM (active),inactive,–,inactive,5.4 nM (active),inactive,–,–
Nc1nc(Cl)nc2c1ncn2[C@@H]1O[C@H](CO)[C@@H](O)[C@@H]1F,inactive,0.841 µM (active),inactive,inactive,–,–,inactive,inactive,inactive,–
CC(=O)[C@H]1CC[C@H]2[C@@H]3C=CC4=CC(=O)CC[C@@]4(C)[C@@H]3CC[C@]12C,inactive,11.9 µM (active),inactive,inactive,–,–,inactive,inactive,inactive,–
CO/N=C1\CN(c2nc3c(cc2F)c(=O)c(C(=O)O)cn3C2CC2)CC1CN (stereo not drawn),inactive,inactive,inactive,inactive,–,inactive,inactive,–,–,–
CNCCCC1c2ccccc2C=Cc2ccccc21,inactive,9.44 µM (active),inactive,–,–,18.8 µM (active),inactive,–,23.7 µM (active),11.9 µM (active)
O=Cc1c(Cl)cccc1Cl,inactive,inactive,inactive,–,–,–,inactive,inactive,inactive,inactive
Cc1ccccc1N1C(=O)c2cc(S(N)(=O)=O)c(Cl)cc2NC1C (stereo not drawn),inactive,inactive,inactive,–,–,inactive,–,inactive,inactive,inactive
COC(=O)c1cc(Cl)ccc1NS(=O)(=O)C(F)(F)F,inactive,inactive,inactive,inactive,inactive,inactive,–,inactive,inactive,–

Structure (SMILES),Potency [1],Potency [2],Potency [3],Potency [4],Potency [5],Potency [6],Potency [7],outcome [8],Potency [9],Potency [10]
Cn1c(=O)c2c(ncn2CC(=O)O)n(C)c1=O,inactive,inactive,inactive,–,inactive,inactive,inactive,inactive,–,inactive
Cc1cc(C(=C2C=CC(=Nc3ccc(S(=O)(=O)O)cc3S(=O)(=O)O)C=C2)c2ccc(Nc3ccc(S(=O)(=O)O)cc3)cc2)ccc1N,inactive,inactive,inactive,–,–,inactive,inactive,–,inactive,inactive
CC1=C(C=O)C(C)(C)CCC1,inactive,inactive,inactive,–,–,–,inactive,inactive,inactive,inactive
CO[C@H]1C=CO[C@@]2(C)Oc3c(C)c(O)c4c(O)c(c5c(c4c3C2=O)=NC2(CCN(CC(C)C)CC2)N=5)NC(=O)/C(C)=C\C=C/[C@H](C)[C@H](O)[C@@H](C)[C@@H](O)[C@@H](C)[C@H](OC(C)=O)[C@@H]1C,inactive,23.8 µM (active),inactive,47.5 µM (active),inactive,inactive,inactive,inactive,inactive,–
NC(=O)N(O)[C@@H]1COc2cc(OCc3ccccc3)ccc21,inactive,inactive,inactive,inactive,–,inactive,inactive,inactive,inactive,–
CCCCN(CCCC)C(=S)SSC(=S)N(CCCC)CCCC,inactive,1.91 µM (active),inactive,–,–,–,inactive,inactive,inactive,–
CCOc1cc(N)c(Cl)cc1C(=O)NCC1CN(Cc2ccc(F)cc2)CCO1 (stereo not drawn),inactive,inactive,inactive,inactive,–,inactive,inactive,inactive,2.37 µM (active),–
Cc1ccc(/C=N/n2c(-c3ccccc3)csc2=S)cc1,inactive,inactive,inactive,–,–,–,–,inactive,–,7.5 µM (active)
CC(=O)Oc1ccc2c(c1)CC[C@@H]1[C@@H]2CC[C@]2(C)[C@@H](O)CC[C@@H]12,inactive,1.19 µM (active),0.0008 µM (active),inactive,–,inactive,–,inactive,inactive,–
COCCOC,inactive,4.13 µM (active),inactive,–,–,inactive,–,inactive,–,inactive
CCC(Cc1ccccc1)(C(=O)c1ccc(N2CCOCC2)cc1)N(C)C (stereo not drawn),inactive,19.3 µM (active),inactive,–,–,inactive,inactive,inactive,–,inactive
CN(C)C(=O)Nc1ccc(Oc2ccc(Cl)cc2)cc1,inactive,inactive,inactive,–,–,inactive,–,inactive,inactive,–
CC(Cl)C(Cl)Cl (stereo not drawn),inactive,inactive,inactive,–,–,inactive,inactive,–,inactive,–
Cc1cc(O)c2c(O)c3c(O)cccc3cc2c1,inactive,inactive,inactive,–,inactive,inactive,–,inactive,inactive,–
c1cc[c]([Bi]([c]2ccccc2)[c]2ccccc2)cc1,inactive,13.7 µM (active),inactive,inactive,–,inactive,inactive,–,inactive,–
CN(C(=O)C(Cl)Cl)c1ccc(OC(=O)c2ccco2)cc1,inactive,inactive,inactive,inactive,inactive,inactive,–,inactive,inactive,–
CC(C)(C)C(=O)C(Oc1ccc(Cl)cc1)n1ccnc1 (stereo not drawn),inactive,inactive,inactive,inactive,–,–,inactive,inactive,1.19 µM (active),–
CCC(C(=O)OCCOCCN(CC)CC)c1ccccc1 (stereo not drawn),inactive,inactive,inactive,–,–,inactive,inactive,–,inactive,–
O=C(/C=C/c1ccccc1)OCCCc1ccccc1,inactive,inactive,inactive,–,–,–,inactive,inactive,inactive,inactive
C[Si]1(C)O[Si](C)(C)O[Si](C)(C)O1,inactive,inactive,–,inactive,inactive,inactive,–,inactive,inactive,–
